Assay [1] has as its target T1, ETS1 (UniProt P14921).
T1 sequence: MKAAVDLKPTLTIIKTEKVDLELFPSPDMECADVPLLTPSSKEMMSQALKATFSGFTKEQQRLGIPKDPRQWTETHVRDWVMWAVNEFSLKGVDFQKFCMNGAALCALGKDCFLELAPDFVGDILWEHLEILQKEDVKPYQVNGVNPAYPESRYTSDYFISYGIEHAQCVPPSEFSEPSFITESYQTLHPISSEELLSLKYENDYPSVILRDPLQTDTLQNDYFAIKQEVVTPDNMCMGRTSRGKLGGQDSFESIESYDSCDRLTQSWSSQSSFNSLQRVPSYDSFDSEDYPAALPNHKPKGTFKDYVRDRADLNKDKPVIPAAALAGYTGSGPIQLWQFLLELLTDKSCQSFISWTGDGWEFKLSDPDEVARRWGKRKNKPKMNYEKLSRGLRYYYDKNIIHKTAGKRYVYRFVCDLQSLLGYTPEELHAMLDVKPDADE
Kind of assay: ETS1 binding intensity (PBM fluorescence), ETS1 alone (arbitrary fluorescence units); higher = stronger binding. To be noted: ETS1 concentration 1 nM; RUNX1 concentration 0 nM.

The target in assay [2] is RUNX1 (UniProt Q01196). Kind of assay: RUNX1 binding intensity (PBM fluorescence), RUNX1 alone (arbitrary fluorescence units); higher = stronger binding. Conditions: RUNX1 concentration 2 nM; ETS1 concentration 0 nM. Here is the method: (§1)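 Cooperative gcPBM on 36-bp genomic probes with neighbouring ETS1 and RUNX1 sites. Recombinant human RUNX1 (2 nM) was incubated alone or with ETS1 (25 nM) and detected with anti-RUNX1 antibody plus Alexa488 secondary. Values are medians over 4 replicate spots; the RUNX1+ETS1 data were normalised to the RUNX1-only data. The probes sit in constant array flanks that are not printed.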
Sequence of RUNX1 (Q01196 whole entry): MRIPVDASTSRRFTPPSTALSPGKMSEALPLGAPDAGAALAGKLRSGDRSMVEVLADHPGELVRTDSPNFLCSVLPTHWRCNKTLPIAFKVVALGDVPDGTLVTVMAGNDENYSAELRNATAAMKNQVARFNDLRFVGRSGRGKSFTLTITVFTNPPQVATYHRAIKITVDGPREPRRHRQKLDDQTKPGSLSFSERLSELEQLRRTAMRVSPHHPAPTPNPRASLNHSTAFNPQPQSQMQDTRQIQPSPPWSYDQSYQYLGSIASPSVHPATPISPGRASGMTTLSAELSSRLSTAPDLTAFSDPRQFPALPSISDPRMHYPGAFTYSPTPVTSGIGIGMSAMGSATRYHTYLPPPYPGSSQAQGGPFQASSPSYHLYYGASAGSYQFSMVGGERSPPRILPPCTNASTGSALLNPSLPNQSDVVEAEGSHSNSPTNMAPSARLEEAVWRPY

The target in assay [3] is T1, ETS1. Kind of assay: ETS1 binding intensity (PBM fluorescence) in presence of RUNX1, normalised to ETS1-only experiment (arbitrary fluorescence units); higher = stronger binding. Conditions: ETS1 concentration 1 nM; RUNX1 concentration 25 nM.
Assay [4] deals with RUNX1 (UniProt Q01196). Nature of the assay: RUNX1 binding intensity (PBM fluorescence) in presence of ETS1, normalised to RUNX1-only experiment (arbitrary fluorescence units); higher = stronger binding. Conditions: RUNX1 concentration 2 nM; ETS1 concentration 25 nM. The protocol: as §1
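Wherever RUNX1 binding intensity (PBM fluorescence) in presence of ETS1, normalised to RUNX1-only experiment is given: Full-length recombinant human ETS1 or RUNX1 bound to double-stranded 36-bp genomic probes on microarrays, detected by protein-specific primary antibody and Alexa488 secondary, spot fluorescence as median of four replicate spots.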
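Wherever RUNX1 binding intensity (PBM fluorescence), RUNX1 alone is given: Full-length recombinant human RUNX1 bound to double-stranded 36-bp genomic probes on a high-density microarray, scored as Alexa488 fluorescence per spot via anti-RUNX1 antibody, median of four replicate spots.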

For AGGTGTACTTTCCGGGTGCAGACCGCGAATGGATCG, the ETS1 binding intensity came out at 383 in assay [1] and 534 in assay [3]. Also, the RUNX1 binding intensity in assay [2] came out at 743; in assay [4] it was 1120.
The corresponding values for CCCTGGACGGGAAGCGGCGGCCAGATCCGCAAGCCC are 584, 747, 808 and 940.
As for GATGGGCGAGTCAGGAAACCACAGCTCTGAGGGTGG, the ETS1 binding intensity in assay [1] came to 607; in assay [3], 1190. For the same sequence, the RUNX1 binding intensity is 950 in assay [2] and 1300 in assay [4].
Turning to AGGCCGTGCAGGAAATGAGACCCACAGCCACGTCAC, the ETS1 binding intensity in assay [1] worked out at 1800; in assay [3] it was 2180. For the same sequence, the RUNX1 binding intensity in assay [2] came to 789; in assay [4], 977.
In the case of GCGCTACAGGAACTTCCTGCGCGGTTGCTGTCGTTG, the ETS1 binding intensity turned out to be 1360 in assay [1] and 1570 in assay [3]. Moreover, the RUNX1 binding intensity in assay [2] was 702; in assay [4], 1180.
TGGCATTCTCCTTCCTGTCTCCTAACCACAGCCCAC: the ETS1 binding intensity came out at 741 in assay [1] and 2050 in assay [3]. Besides, the RUNX1 binding intensity was found to be 2110 in assay [2] and 4690 in assay [4].
As to TTACAATCATTTCCTCTCTGTGGTTTGGTGACAAAT, the ETS1 binding intensity in assay [1] was 722; in assay [3], 2000. Besides, the RUNX1 binding intensity in assay [2] came to 1620; in assay [4], 3180.
As to CTAACAGCAGGAAGTGCTTGGTGGTTTAGCACCTCA, the ETS1 binding intensity amounted to 2990 in assay [1] and 7150 in assay [3]. Besides, the figures for the RUNX1 binding intensity in assay [2] and in assay [4] were 664 and 1180, respectively.
As to GGACAAAACATCATAGGAAGTGGGTTTTGGGGTGAG, the ETS1 binding intensity was determined as 1500 in assay [1] and 2950 in assay [3]. Further, the RUNX1 binding intensity in assay [2] is 761; in assay [4] it was 914.
With ACAGGAAGTGTCTCTATAGAAACCAAACCACAGAAA, the results for the ETS1 binding intensity in assay [1] and in assay [3] were 1270 and 7500, respectively. Further, the results for the RUNX1 binding intensity in assay [2] and in assay [4] were 935 and 949, respectively.
Regarding GAGCGGAAACCCGAGAGTCAGTTCAACCACAGCCAC, the ETS1 binding intensity came to 592 in assay [1] and 980 in assay [3]. For the same sequence, the RUNX1 binding intensity in assay [2] worked out at 889; in assay [4], 1010.
On to CGAGTAGAGATAGCAGGAAGTGGTTTATTCTGAGGT, for which the ETS1 binding intensity in assay [1] is 6000; in assay [3] it was 12600. The RUNX1 binding intensity is 784 in assay [2] and 1800 in assay [4].
In the same order, the values of AGGGCATAAACAGGATGTGGTGTTGGATGAAACCTT are 5290, 7490, 750 and 1360.
Consider ACCTGAGCAGGAAGTAGCTGAGGTCGCGGTGCAGCA, for which the ETS1 binding intensity in assay [1] was found to be 2940; in assay [3] it was 3750. For the same sequence, the results for the RUNX1 binding intensity in assay [2] and in assay [4] were 730 and 1080, respectively.
As to TGGTGGCTATTTCCTCTCCCGCTGTGGTCCCTGGAG, the ETS1 binding intensity is 563 in assay [1] and 535 in assay [3]. The values for the RUNX1 binding intensity in assay [2] and in assay [4] were 728 and 1470, respectively.
As for CAAGGGAACATCCTTAAACAGCTTGTGGTATTGCTG, the ETS1 binding intensity in assay [1] came to 735; in assay [3] it was 1060. Also, the RUNX1 binding intensity in assay [2] was found to be 878; in assay [4], 1060.
On to CCTTCCTTCCTGCTGTGTACGTTGTGGTCACAGCAC, for which the ETS1 binding intensity in assay [1] was found to be 419; in assay [3], 932. The RUNX1 binding intensity in assay [2] is 1240; in assay [4], 3550.
Consider ATACCGGCGCATCCGGATTTTGAAGCCGCAGTGGAC, for which the ETS1 binding intensity in assay [1] came to 728; in assay [3] it was 774. Further, the RUNX1 binding intensity in assay [2] amounted to 673; in assay [4], 1200.
In the case of CTGCCCAGCCACTTCCTGCCCAACCACAGACTGACA, the ETS1 binding intensity in assay [1] worked out at 2210; in assay [3], 4910. For the same sequence, the values for the RUNX1 binding intensity in assay [2] and in assay [4] were 1420 and 6000, respectively.
For the sequence CTAGGCCACCGGAAGTCTCCGCAGTGGTTTTGCAAA, the ETS1 binding intensity in assay [1] is 14900; in assay [3], 25800. Further, the RUNX1 binding intensity turned out to be 762 in assay [2] and 1610 in assay [4].
In the same order, the values of TGGGAACTTCCTGTGGAGGAGTGCATTGTGGGACTT are 851, 726, 686 and 1630.
As for CCCCTCCCTGCTTCCTGTGTGGTGAGGGGTGATCAG, the ETS1 binding intensity in assay [1] and in assay [3] was 2040 each time. In addition, the figures for the RUNX1 binding intensity in assay [2] and in assay [4] were 782 and 1870, respectively.
With CGTTCTCTCATTTCCTGTGTGCACCCACATGAACCA, the ETS1 binding intensity was determined as 3340 in assay [1] and 3230 in assay [3]. The RUNX1 binding intensity turned out to be 1740 in assay [2] and 2920 in assay [4].
In the same order, the values of CCCTCTCTTCTTCCTCCCCCACCACAAAAGTCACAG are 550, 641, 2440 and 2280.
TCCAGGATGTGGGATGCCGTGCTGTACCGCATGTCA: the ETS1 binding intensity was determined as 498 in assay [1] and 1030 in assay [3]. The RUNX1 binding intensity was determined as 652 in assay [2] and 1160 in assay [4].

The values above are taken from the supplement of paper PMC10681739.
